Screens from PubChem.
The list is not random: actives were taken first. Their share in the collection is about 5.5%.
Six1-Eya2 blk = inhibitors of human Six1/Eya2 interaction; 0.56% of 360,000 active; AlphaScreen GST-Six1/His-Eya2 binding, biochemical; stronger effect = lower value; Q15475+O00167; AID 651725; activity change, % (concentration not given with the values); in the data active = activity change below about -65%; inconclusive = mostly about -30% to -63%; also: % is scaled to controls: 0 for no effect and ±100 for the full control effect
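AlphaScreen with GST-Six1 and His-Eya2 (5X mix: 250 nM and 500 nM), glutathione donor and nickel acceptor beads; buffer 50 mM Tris pH 8.0, 300 mM NaCl, 1 mM TCEP; 1 h at 37 C in the dark.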
MBNL1-CUG inh = blocks human MBNL1 binding to CUG repeat RNA; TR-FRET MBNL1-His/biotin-(CUG)12 binding, 665/545 ratio; 0.036% of 280,000 active; AID 2675; Potency, µM (series often up to 57.5 µM), without a hit: top-dose activity change, negative = inhibition, hits mostly inhibitors; Q9NR56; active = well fitted inhibition curve with a large enough effect in the signal ratio, with a control signal flat, not every such curve was filed as active; inconclusive = small, poorly fitted or top-dose-only effect, or effect the other way, or a change in a side signal; inactive = no such curve, though single readings can be large or run the other way; the % refers to the signal ratio; also: potency is read from the fitted curve at half-maximal effect; % is scaled to controls: 0 for no effect and ±100 for the full control effect
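TR-FRET between His-tagged MBNL1 and biotin-(CUG)12 RNA, detected with Tb anti-His antibody (0.055 ng/ul) and streptavidin-XL665 (5 nM), 60 min at room temperature. Compounds titrated 92 nM to 58 uM; 665/545 nm ratio normalized to buffer and complex controls.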
RORgamma inh = inhibitors of mouse ROR gamma transcriptional activity; P51450; Drosophila S2 Gal4-RORgamma UAS-luciferase reporter, 20 h; Potency, µM (top dose mostly 53.6 µM), inactives show at the top dose activity change, negative = inhibition, most hits filed as inhibitors; 5.4% of 310,000 active; also: potency is read from the fitted curve at half-maximal effect; % is scaled to controls: 0 for no effect and ±100 for the full control effect; nearly all actives have a fitted effect of over 60% in size
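Drosophila S2 cells stably expressing Gal4-DBD/mouse RORγ fusion under metallothionein promoter plus UAS-luciferase; compound 1 h, then 700 uM CuSO4 induction for 20 h at ambient temperature; inhibition read as reduced luminescence.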
VP16 counter = counter-screen for ROR gamma inhibitors: Gal4-VP16 reporter | Drosophila S2 Gal4-VP16 UAS-luciferase, luminescence, 20 h | Potency, µM (series often up to 53.6 µM), for the others: at the highest dose activity, negative = inhibition, actives largely listed as inhibitors | 3.5% of 310,000 active;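 also: Gal4-VP16 expression switched on by copper sulfate through the metallothionein promoter; potency is read from the fitted curve at half-maximal effect; % is scaled to controls: 0 for no effect and ±100 for the full control effect; nearly all actives have a fitted effect of over 50% in size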
CBFb-RUNX1 inh = CBF-beta/RUNX1 interaction disruption. Q01196+Q13951. AlphaScreen CBFb-His/RUNX1-biotin binding, biochemical. Potency, µM (top dose mostly 59.8 µM), for the others: top-dose activity, negative = inhibition, actives largely listed as inhibitors. 230,000 tested, under 10 active. AID 1477; also: % of control where 0% means no effect
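Bead-based AlphaScreen assay; binding partners His-tagged CBF-beta and biotinylated RUNX1 at 30 nM each. Compound exposure 15 min after a 20-min protein preincubation; bead step 90 min; all steps at room temperature.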
CtBP-E1A inh = blocks the CtBP interaction with E1A; AlphaScreen GST-E1A/His-CtBP binding, 1536-well; stronger effect = lower value; activity change, % (test concentration not listed); 0.49% of 340,000 active; in the data active = activity change below about -65%; inconclusive = mostly about -30% to -63%; also: % is scaled to controls: 0 for no effect and ±100 for the full control effect
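AlphaScreen with 125 nM GST-E1A and 125 nM His-CtBP (5X stocks) in Tris pH 8.0, 300 mM NaCl, BSA, Tween 20, TCEP. Compounds preincubated 2 h at 37 deg C, then glutathione donor/nickel acceptor beads added for 1 h at 37 deg C in dark.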
Active calls of the source: *; ? = inconclusive; . = no result given; [ ] = dose if it differs, or a comment. Unless noted, calls follow the shape of the dose curve; as a rule, active = well fitted curve in the direction sought with a large enough effect; inconclusive = small, poorly fitted or top-dose-only effect, or another doubt; inactive = no such curve, though single readings can be large; an effect the other way counts as inactive or inconclusive.

SMILES	Six1-Eya2 blk	MBNL1-CUG inh	RORgamma inh	VP16 counter	CBFb-RUNX1 inh	CtBP-E1A inh
O=C(c1cccc(F)c1)N1CCC[C@@]2(CCN(C(c3ccccc3)c3ccccc3)C2)C1	.	.	36%	-4%	.	.
CCC(CNc1cc(OC)cc2cccnc12)NC1CCCCC1 (stereo unspecified)	-13	?	16µM*	?	.	.
S=C1NC2=C(CCCC2)C2(CCCCC2)N1	1	-6%	2µM*	1.8µM*	-1%	-1
Cc1nc(Nc2ccc(C(=O)O)cc2)sc1-c1ccccc1	5	-6%	29%	-9%	2%	5
COc1cc2c(cc1OC)-c1cc(Nc3ccccc3)nc(=O)n1CC2	-76*	-6%	-9%	-8%	4%	1
Cc1ccc(/C=N/Nc2cc(C)nc(N3CCOCC3)n2)cc1	3	-8%	24%	-6%	10%	5
COc1ccc(NC(=S)N2CCC(C(O)(c3ccccc3)c3ccccc3)CC2)cc1	5	.	?	?	-6%	16
CNc1ncnc2c1ncn2[C@H]1CN(CCOC)C[C@@H](CO)O1	24	.	.	.	.	34
COc1cccc(N2C(=NC(=O)CCc3ccccc3)SC3CS(=O)(=O)CC32)c1 (stereo unspecified)	1	0%	30%	-6%	.	2
Cc1cccc(NC(=S)N/N=C/c2ccc3c(c2)OCO3)c1	-22	-14%[11.5 µM]	-5%	-15%	9%	-23
O=C1CSC(=S)N1/N=C/c1cccc(C(F)(F)F)c1	-22	13%	7.9µM*	?	.	?
O=C(NCc1ccccn1)c1ccc(=O)oc1	-87*	3%	-25%	1%	1%	-79*
COc1ccc(N2CCN(Cc3cc4c(cc3O)CCC4)CC2)cc1	?	-13%	5%	-1%	-18%	-65*
Cc1cc(C(=O)NNC(=O)c2ccc(C(F)(F)F)cc2)no1	-2	-5%	6%	2%	7%	-2
CC1=NN(c2nc(-c3ccc(C)cc3)cs2)C(=O)C1N=Nc1cccc(C)c1 (stereo unspecified)	-29	.	7.1µM*	?	-11%	-12
Cc1nc(NC(=O)CSc2cc(C)c3ccccc3n2)c(Cl)cc1Cl	3	?	2.5µM*	?	-2%	8
c1ccc2sc(NCC3CCCO3)nc2c1 (stereo unspecified)	2	-4%	-42%	-8%	-9%	11
CCCCOC(=O)c1ccc(NC(=S)NC(=O)c2c(Br)c(C)nn2C)cc1	5	?	16µM*	13µM*	-3%	11
CC(=O)c1cccc(NC(=O)CC2S/C(=N/N=C3CCCCCC3)NC2=O)c1 (stereo unspecified)	-4	0%	10µM*	-26%	.	-5
CN(C)c1ccc(N=C/C=C2/N(C)c3ccccc3C2(C)C)cc1	-68*	?	-21%	?	?	.
CC(C)(C(=O)N[C@H](CO)c1ccccc1)C(=O)N[C@H](CO)c1ccccc1	0	-8%	2µM*	5%	.	3
CCc1c(C)nc2c(-c3ccccc3)c(C)[nH]n2c1=O	-23	2%	11µM*	?	.	-25
CC(=O)N1CCN(C(=S)c2ccc(N(C)C)cc2)CC1	2	-8%	-18%	9%	1%	5
Cc1ccc2c(c1)N(CC(=O)NCC1CCCO1)C(=O)C(C(C)C)O2 (stereo unspecified)	-2	1%	-7%	-8%	.	1
O=C(CNC(=O)C1CCCCC1)OCC(=O)c1ccc(Br)cc1	8	-7%	.	.	.	2
CN(Cc1ccccc1)S(=O)(=O)c1ccc(Cl)c(C(=O)NCCCN2CCOCC2)c1	5	.	.	.	.	5
O=C(Nc1cccc(Oc2ccccc2)c1)c1ccc(-n2cncn2)c2ccoc12	-16	.	.	.	.	-6
COc1ccc(-c2cn[nH]c2-c2ccc(OCc3ccccc3)cc2O)cc1	-1	-4%	6.3µM*	?	13%	-23
